These results are taken from ChEMBL document CHEMBL4513216, “Probing the Open Global Health Chemical Diversity Library for Multistage-Active Starting Points for Next-Generation Antimalarials” (ACS Infect Dis, 2020).

Screen size: about 68,000 compounds; about 2,700 (4%) showed an effect of 50% or more. What follows is part of a selection rich in strong results, with near analogues and random picks from the rest.

The assay relates to Plasmodium berghei. In words: Screen against P. berghei liver stage (PbLuc), transformed with Luciferase, at 2uM. The format is functional, HepG2. To be noted: tested at 2 uM.
In the case of `Cc1ccc(C2COCCN2C(=O)c2ccsc2)o1` (stereo not drawn), the INHIBITION is 16.01%. The same measure for `Cc1n[nH]c(C)c1NC(=O)CN1CCc2c(nc(C3CC3)n2C)C1`: 47.57%; for `O=C(Nc1ccccc1)N1CCC2(CC(=O)N(c3ccsc3)C2)C1` (stereo not drawn): 57.31%; for `CCc1n[nH]c(C2CN(Cc3csc(COC)n3)CCO2)n1` (stereo not drawn): 12.58%. Consider `Cc1nccn1C1CCCN(C(=O)c2ccc3nncn3c2)C1` (stereo not drawn), for which the INHIBITION amounted to 47.87%. With `c1cnc(N2CCC3(CC2)CN(CC2CC2)c2ccccc23)nc1` the figure was -59.24%. In the case of `CCn1cc(CNc2ccc(F)c(F)c2)cn1`, the INHIBITION came out at -11.55%. For the compound `Cc1ccc(S(=O)(=O)N2CCC(Oc3cccnn3)CC2)c(C)c1`, the INHIBITION is reported as 71.06%. Consider `CCc1c(C(=O)N2CCOC(C)(C)C2)cnn1-c1ccccn1`, for which the INHIBITION turned out to be 61.63%. The same measure for `CCc1sc(-c2nnc(CNC(C)Cn3cc(C)cn3)o2)cc1C` (stereo not drawn): -11.19%; for `CC(=O)NCCCSC1CCCN(c2ccccc2F)C1=O` (stereo not drawn): 9.13%; for `CC1CCN(C(=O)c2cccc3ncccc23)CC1`: -29.11%. The same measure for `O=C(NC1CC1)[C@H]1C[C@H]2OCC[C@H]2N(Cc2ccc3ccccc3n2)C1`: 0.91%. The same measure for `CNc1cc(C)nc(N2Cc3cnn(Cc4ccc(F)cc4)c3C2)n1`: 52.03%. For the compound `CC(NCc1ccnc(OC2CCC2)c1)c1cnn(C)c1` (stereo not drawn), the INHIBITION came out at 18.98%. The same measure for `Cc1nc(NC(=O)c2c(-n3cnnn3)sc3c2CCC3)sc1C`: 10.71%; for `O=C(Nc1ccccc1)[C@H]1O[C@H](CCN2CCNCC2)CC[C@@H]1O`: 51.81%. With `CCS(=O)(=O)N(C)C1CCN(C(=O)c2cc(C)cc(C)c2)CC1` the figure was -37.02%; with `CCN1CCN(C(=O)c2[nH]c3ccccc3c2Cl)[C@H]2CS(=O)(=O)C[C@H]21`, 25.65%; with `COCCCN1CCN(c2ncnc3nc(C)cc(C)c23)CC1`, 19.27%.

Consider `O=C(c1ccncc1F)N1CC[C@@H]2OC(COCC3CC3)CC[C@@H]21` (stereo partly drawn), for which the INHIBITION is given as 27.08%. With `Cn1cnnc1S(=O)(=O)C1CCN(C(=O)c2cccs2)CC1` the figure was 25.55%; with `Cc1n[nH]cc1CNC1CCN(c2ccc(F)cc2)CC1`, -13.72%; with `Cc1c(C(=O)NCCC(=O)N2CCCC2)cccc1-c1ccccn1`, 59.67%. With `CCN(C)C1CCCc2nc(C)sc21` (stereo not drawn) the figure was 9.52%.

For `CCc1nccn1CCCNC(=O)CN1CCN(c2ncccn2)CC1`, the INHIBITION came to 52.57%.

In the case of `CN(C)c1ncc(-c2cc(C(=O)NCCO)n(CC3CC3)c2)cn1`, the INHIBITION is 23.53%.

`CC1CN(C)CCN1C(=O)c1ccn(-c2ccccc2)n1` (stereo not drawn): the INHIBITION is 23.42%. With `CCOc1ccccc1CNC(=O)N1CCC(n2cncn2)CC1`, the INHIBITION worked out at -111.08%.

On to `COCCNC(=O)NC1(c2ccccc2F)CC1`, for which the INHIBITION turned out to be 54.49%. The same measure for `CN(CCCOc1ccccc1)Cc1nc2c(cnn2C)c(=O)[nH]1`: -31.57%; for `CC(=O)c1cccc(NC(=O)Cn2cnc(-c3ccccc3)cc2=O)c1`: 3.11%; for `O=C(c1ccco1)N1CCCC2(CN(Cc3ccsc3)CCO2)C1` (stereo not drawn): -26.14%. The same measure for `CC(C)(O)CN1CCN(C(=O)c2cccn2Cc2ccccc2)CC1`: -36.56%; for `CCCN1CCN(Cc2cccc(OC(C)C)c2)[C@H]2CS(=O)(=O)C[C@H]21`: 5.86%; for `O=C(C1CCOCC1)N1CCN(CC2CC2)c2ncccc2C1`: 51.27%. The same measure for `CN(C)CCN1C[C@@H]2OCCN(Cc3cnn(C)c3)[C@@H]2C1`: 33.4%; for `CCN1CCC2(CC1)CC(NCc1cccs1)c1ccccc1O2` (stereo not drawn): -5.2%; for `CSC1(CNC(=O)NC(C)c2ccc(F)cc2)CCOCC1` (stereo not drawn): 51.43%.

As for `COC(C)C(=O)NS(=O)(=O)c1ccc(F)c(C(F)(F)F)c1` (stereo not drawn), the INHIBITION is on record as 35.7%. The same measure for `COc1ccc(OCC(C)NS(C)(=O)=O)cc1` (stereo not drawn): 37.05%; for `CC(OCC1CC1)C(=O)Nc1cccc(C(=O)Nc2ccncc2)c1` (stereo not drawn): 10.72%; for `CC(C)C1CN(C(=O)c2cc(=O)[nH]c(=O)[nH]2)CCCN1CC1CC1` (stereo not drawn): -15.77%. As for `Clc1cnccc1NCc1cccc(COC2CCOCC2)c1`, the INHIBITION is given as 68.73%. For `CCCNC(=O)C(C)n1nc(-c2ccc(C)o2)cc(N)c1=O` (stereo not drawn), the INHIBITION was 0.86%. The same measure for `CC(C)(CNc1ccccc1S(=O)(=O)C(F)F)N1CCOCC1`: -64.31%. The same measure for `Cn1c(=O)oc2ccc(Nc3ncc(C#N)cc3Cl)cc21`: -4.24%; for `c1ccc(CN2CCCC(c3nccnc3-n3ccnc3)C2)cc1` (stereo not drawn): 22.66%. For the compound `O=C(CC1CC1)N(Cc1cccnc1)CC1CCN(C2CCCC2)CC1`, the INHIBITION was -53.72%. With `CN(CCC(O)c1ccccc1)c1cc(N2CCOCC2)ncn1` (stereo not drawn) the figure was -3.38%; with `COc1ccc(CC(=O)N2CCCC2c2nc(C)c(C)c(O)n2)cc1` (stereo not drawn), 29.48%.

`Cn1ccnc1-c1nc(NC2CCCC2)ncc1-c1cccc(F)c1`: the INHIBITION was 14.3%. With `O=C(c1ccco1)N1CC[C@@H]2O[C@H](COCCN3CCCC3)CC[C@@H]21` the figure was 15.88%.
